In the library only some 4.1% were active in any assay of this set; here they are far more common.
p-CIP stab down: lowers stability of the mouse p/CIP coactivator protein; AID 1984; 0.01% of 290,000 active; Q05BA5; F442A p/CIP-EGFP cells, EGFP fluorescence, 16 h; decrease of EGFP signal, % at 10 µM;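 active = EGFP signal decrease of at least 30% at 10 µM or well 3 SD below plate mean, unless failing retest; inactive = the rest, including hits failing retest or dose response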
Target sequence (Q05BA5 1-1403): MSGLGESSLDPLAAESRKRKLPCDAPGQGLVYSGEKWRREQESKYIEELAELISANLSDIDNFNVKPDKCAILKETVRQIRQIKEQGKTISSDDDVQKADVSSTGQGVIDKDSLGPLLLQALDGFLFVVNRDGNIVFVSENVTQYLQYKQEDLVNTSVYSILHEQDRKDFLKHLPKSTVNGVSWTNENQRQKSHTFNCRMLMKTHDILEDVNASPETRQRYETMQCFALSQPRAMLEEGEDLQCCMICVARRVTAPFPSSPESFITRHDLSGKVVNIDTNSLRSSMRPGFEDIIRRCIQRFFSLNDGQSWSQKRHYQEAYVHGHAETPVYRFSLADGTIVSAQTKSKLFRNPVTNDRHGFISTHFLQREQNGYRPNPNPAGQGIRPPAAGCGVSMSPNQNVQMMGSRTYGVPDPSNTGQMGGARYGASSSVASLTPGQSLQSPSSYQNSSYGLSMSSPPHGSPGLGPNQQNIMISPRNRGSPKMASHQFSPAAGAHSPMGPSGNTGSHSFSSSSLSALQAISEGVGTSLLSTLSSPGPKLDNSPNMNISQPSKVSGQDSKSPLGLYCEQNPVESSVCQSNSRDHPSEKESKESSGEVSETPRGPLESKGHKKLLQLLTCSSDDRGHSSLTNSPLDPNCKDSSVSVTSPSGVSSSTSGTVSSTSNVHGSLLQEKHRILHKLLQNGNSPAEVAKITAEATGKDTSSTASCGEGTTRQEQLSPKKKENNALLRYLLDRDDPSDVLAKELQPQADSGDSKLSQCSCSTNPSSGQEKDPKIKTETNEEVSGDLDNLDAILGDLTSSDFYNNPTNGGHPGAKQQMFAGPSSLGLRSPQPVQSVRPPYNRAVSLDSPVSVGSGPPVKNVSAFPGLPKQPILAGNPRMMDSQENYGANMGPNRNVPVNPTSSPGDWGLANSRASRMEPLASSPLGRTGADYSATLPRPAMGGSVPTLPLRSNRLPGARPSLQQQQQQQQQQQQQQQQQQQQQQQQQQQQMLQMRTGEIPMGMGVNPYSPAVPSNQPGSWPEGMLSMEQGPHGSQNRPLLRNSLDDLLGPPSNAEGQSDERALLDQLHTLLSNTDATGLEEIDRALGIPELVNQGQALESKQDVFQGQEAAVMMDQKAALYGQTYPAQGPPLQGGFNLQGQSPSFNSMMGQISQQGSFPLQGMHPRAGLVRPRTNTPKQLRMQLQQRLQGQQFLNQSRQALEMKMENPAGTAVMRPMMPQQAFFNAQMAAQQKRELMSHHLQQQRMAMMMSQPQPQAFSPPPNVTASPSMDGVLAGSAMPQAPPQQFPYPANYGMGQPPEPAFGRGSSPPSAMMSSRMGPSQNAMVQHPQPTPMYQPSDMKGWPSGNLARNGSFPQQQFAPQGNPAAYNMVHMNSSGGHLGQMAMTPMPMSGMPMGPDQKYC
MPTP inh: inhibitors of mitochondrial permeability transition pore; isolated mouse mitochondria, Ca2+ swelling absorbance, 30 min; inhibition, % at 10 µM; 1.4% of 360,000 active; AID 602449;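 active = inhibition of 50% or more, scaled per plate between neutral and stimulator controls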
MIN6 prolif: induces beta-cell replication in MIN6 cells; MIN6 cells proliferation, ATPlite luminescence, 48 h; cells starved in 0.2% serum; 100% = growth in 10% serum; proliferation, % at 10 µM; 0.29% of 330,000 active;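 active = compounds whose signal lies at least 3.5 SD above the mean of all wells on their plate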
FAS TE block: blocks the thioesterase domain of human fatty acid synthase; 0.67% of 360,000 active; inhibition, % at 15 µM; P49327; recombinant FAS-TE, OMFH fluorogenic substrate, fluorescence endpoint;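 active = compounds whose normalised, plate-corrected inhibition of enzyme fluorescence in the single-dose primary screen is 50% or more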
GRIN3A LBD mod: modulates the human NR3A ligand-binding domain; 2.5% of 340,000 active; NR3A LBD differential scanning fluorimetry, Tm shift; 0% = protein alone, 100% = glycine-bound protein; Tm shift relative to glycine control, % at 25 µM;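 active = melting temperature shift of at least 10% of the positive control shift, at one fixed dose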
Rh123 counter: mitochondrial membrane potential, counter-screen; shares compounds with MPTP inh; isolated mitochondria, Rhodamine 123 fluorescence; inhibition, % at 10 µM; 78% of 5,000 active; AID 624504; in the data active = inhibition above about 22%
MPTP abs DR: dose response confirmation of mitochondrial permeability transition pore inhibitors. shares compounds with MPTP inh. isolated mitochondria swelling, absorbance. IC50, µM. 58% of 780 active. AID 651561; in the data active = IC50 below about 20 µM
MPTP cs DR: active in counter-screen for permeability transition pore inhibitors; shares compounds with MPTP inh; isolated mitochondria counterscreen, fluorescence read-out; IC50, µM; 49% of 780 active; in the data active = IC50 below about 80 µM
Large screens that a line does not name were inactive (follow-up assays come after a bar, where shown).

N=c1c(S(=O)(=O)c2ccccc2)cc2c(=O)n3ccccc3nc2n1CCCN1CCOCC1	none
Cc1cc(C)c2nc(SCCc3ccccc3)nc(C)c2c1	MPTP inh 71 | Rh123 counter inactive | MPTP abs DR inactive | MPTP cs DR inactive
COc1cc(S(=O)(=O)N2CCN(Cc3ccccc3)CC2)ccc1Br	none
CC(C)N=c1scc(-c2ccco2)n1/N=C/c1ccc(O)c(O)c1	MPTP inh 63.2 | Rh123 counter 41.5
O=C1CCC[C@@H]2Cc3[nH]c4c(Cl)ccc(Cl)c4c3[C@@H]3CCN1[C@H]23	none
Cc1cccc(NC(=S)NNC(=O)c2cccc([N+](=O)[O-])c2)c1	none
COC(=O)c1ccccc1OCc1cc(=O)oc2ccc(C)cc12	none (no result: p-CIP stab down, MIN6 prolif, GRIN3A LBD mod)
Cc1nn(CC(=O)NNC(=O)c2ccc(Br)cc2)c(C)c1[N+](=O)[O-]	none (no result: p-CIP stab down)
Cc1cc(Cl)ccc1NC(=S)NCc1ccccc1Cl	MPTP inh 92.7 | Rh123 counter 84.3
CC(C)c1ccc2c(c1)CC[C@H]1[C@](C)(CN)CCC[C@]21C	MPTP inh 88 (no result: p-CIP stab down, MIN6 prolif) | Rh123 counter inactive | MPTP abs DR inactive | MPTP cs DR inactive
CC1(C)CC(=O)C(C=NCC2CCN(C(=S)Nc3ccccc3)CC2)=C(O)C1	none
Cc1ccc(N(CC(=O)Nc2cc(C)cc(C)c2)S(=O)(=O)c2c(C)noc2C)cc1	none
O=C(Nn1c(-c2ccncc2)nc2ccccc2c1=O)c1ccc(Br)cc1	none
Cc1occc(=O)c1OC(=O)Nc1ccc(Cl)c(Cl)c1	MPTP inh 99, GRIN3A LBD mod 38 (no result: MIN6 prolif) | Rh123 counter 78
COc1ccc(C2CC(=O)c3c(O)cc(O)cc3O2)c(CC=C(C)C)c1OC (stereo not given)	none (no result: p-CIP stab down)
Cc1ccc(C)c(NC(=S)NC(NC(=O)OCc2ccccc2)C(Cl)(Cl)Cl)c1 (stereo not given)	MPTP inh 95, GRIN3A LBD mod 15 | Rh123 counter 83
Cn1ncc(SCc2ccccc2)c(Cl)c1=O	MPTP inh 58 | Rh123 counter 22
CC(O)(c1ccc(F)c(F)c1)c1nc(-c2ccc(F)c(Cl)c2)cs1 (stereo not given)	none (no result: p-CIP stab down, MIN6 prolif, GRIN3A LBD mod)
CC(C)C1Cc2c(sc3[nH]c(=S)n(Cc4ccccc4)c(=O)c23)CO1 (stereo not given)	MPTP inh 81 | Rh123 counter 26
O=S1(=O)CC(N2CCN(CC3CC3)CC2)CN1CCc1ccccc1 (stereo not given)	none (no result: p-CIP stab down, MIN6 prolif, GRIN3A LBD mod)
CCOC(=O)N1CCN(S(=O)(=O)c2ccc(C(=O)Nc3nc4ccc(F)cc4s3)cc2)CC1	MPTP inh 62 | Rh123 counter inactive | MPTP abs DR inactive | MPTP cs DR 6.3
Cc1ccc(C(=O)OCC(=O)NNC(=O)COc2ccc(Cl)cc2)c(O)c1	none (no result: p-CIP stab down)
O=C(NCC1CC1(Cl)Cl)Nc1ccc(Cl)c(Cl)c1 (stereo not given)	MPTP inh 62 | Rh123 counter 95
O=C(Nc1ccc(Cl)cc1Cl)NC1CCN(S(=O)(=O)c2ccc(F)cc2)CC1	MPTP inh 96, GRIN3A LBD mod 21 | Rh123 counter 89
CSCC[C@H](NC(=O)C1CCN(S(=O)(=O)c2ccc(C)cc2)CC1)C(=O)NC1CCS(=O)(=O)C1 (stereo not given in full)	none
CCCCOC(=O)c1ccc(NC(=O)c2c(OC)cccc2OC)cc1	none
Clc1ccc2c(N/N=C/c3ccc(Br)cc3)ccnc2c1	MPTP inh 88, GRIN3A LBD mod 33 (no result: MIN6 prolif) | Rh123 counter 74
O=C(O)C(Cc1c[nH]c2ccccc12)NS(=O)(=O)c1ccc(F)cc1 (stereo not given)	none (no result: p-CIP stab down, MIN6 prolif, GRIN3A LBD mod)
CCN1C(=O)[C@@H]2[C@@H]3CN(S(=O)(=O)c4ccc(C)cc4)[C@@H](c4ccccc4Cl)[C@@H]3C(=O)C[C@@H]2C1=O	none (no result: p-CIP stab down, MIN6 prolif, GRIN3A LBD mod)
COC[C@H]1CCCN1[C@@H]1CS(=O)(=O)N[C@H]1COCc1ccccc1	none (no result: p-CIP stab down, MIN6 prolif, GRIN3A LBD mod)
Cc1cc(OCC(=O)Nc2ccncc2)c(C)cc1Br	MPTP inh 97.8 | Rh123 counter 84.0
N#Cc1c(C(F)(F)F)cc(-c2ccc(Cl)cc2)[nH]c1=O	MPTP inh 92.6 | Rh123 counter 82.1
O=C(Oc1cccc(/C=N/Nc2nc(N3CCOCC3)nc(N3CCOCC3)n2)c1)c1ccco1	none
Cc1ccc2c(c1)c1c3n2CCN(C(=O)CN2CCN(C)CC2)C3CCC1 (stereo not given)	MPTP inh 75 | Rh123 counter inactive | MPTP abs DR 20 | MPTP cs DR inactive
NC(=S)NNC(=O)Nc1ccc(Cl)c(Cl)c1	MPTP inh 72 | Rh123 counter 70
Cn1c(SCc2ccccc2Cl)nc(C(F)(F)F)cc1=O	none
O=C(Nc1ccc(Cl)cc1)Nc1nnc(SCc2ccc(Cl)cc2)s1	MPTP inh 85 | Rh123 counter 24
COC(=O)c1cccc(NC(=O)Nc2ccc(Cl)c(Cl)c2)c1	MPTP inh 98, GRIN3A LBD mod 43 | Rh123 counter 70
O=C(CSc1nnc2n1CCCN2C(=S)Nc1ccc(Cl)cc1)c1ccccc1	MPTP inh 84 | Rh123 counter 89
Nc1nonc1C(=O)NCCNCc1c(OCc2ccccc2F)ccc2ccccc12	MPTP inh 94.9 | Rh123 counter 22.8
CNC(=O)/C(C#N)=C/c1cn(CC(=O)NCc2ccco2)c2ccccc12	none
Cc1cccc(S(=O)(=O)Nc2ccc(-c3nc4ccc(C)cc4s3)cc2)c1	none
Cn1nnnc1SCCNCc1cc(Cl)ccc1OCc1ccccc1	MPTP inh 83 | Rh123 counter 31
Cn1nnnc1SCCNCc1ccccc1OCc1ccc(Cl)cc1	none
CCOc1ccc(C(=O)OCC(=O)NC(C)C)cc1	none
Cc1c(C(=O)Nc2ccc(F)cc2)oc2ccc(S(=O)(=O)N3CCCC3)cc12	none
CC(C)(C)Nc1nc(Cl)nc(Nc2ccccc2)n1	none
CC1=NN(c2ccc(Cl)cc2)C(=O)C1C(c1ccccc1O)c1c(C)[nH]n(-c2ccc(Cl)cc2)c1=O (stereo not given)	MPTP inh 88, GRIN3A LBD mod 255 | Rh123 counter 24
O=C(Nc1cccc(S(=O)(=O)N2CCCCC2)c1)Nc1ccc(Cl)cc1Cl	MPTP inh 85 | Rh123 counter 73
O=C(CCCOc1ccc(Cl)cc1Cl)N/N=C/c1ccco1	none
